According to the supplement of paper PMC9794691:

test system: PC9; assay: area under confluence curve of compound monotherapy; compare to DMSO control AUC of the same experiment (AUC (confluence x time, arbitrary)); conditions: 100 nM; DMSO control AUC in same experiment: 44384
Description: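 compare to DMSO control AUC of the same experiment; Monotherapy arm of the osimertinib DTP screen: EGFR-mutant NSCLC cells were treated with the test compound alone at a fixed dose (highest dose with <50% inhibition of parental cells, or 1 uM), then switched to drug-free medium at the DTP stage. IncuCyte confluence was tracked and AUC computed in Prism. AUC scale depends on experiment duration, so each row carries the same-experiment DMSO control AUC (monotherapy activity = DMSO AUC minus monotherapy AUC). The monotherapy value is shared between screen formats.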

Row | SMILES | area under confluence curve
1 | C/C=C/Cn1cc(-c2cc(OC)c(C(=O)N3CCOCC3)cc2OC)c2cc(C)[nH]c2c1=O | 44600

same assay, conditions: 300 nM; DMSO control AUC in same experiment: 49189

Row | SMILES | area under confluence curve
2 | Cn1cnc2c(F)c(Nc3ccc(Br)cc3Cl)c(C(=O)NOCCO)cc21 [Selumetinib] | 49700

same assay, conditions: 1000 nM; DMSO control AUC in same experiment: 20567

Row | SMILES | area under confluence curve
3 | Cc1nc(N2CCC3(CC2)CO[C@@H](C)[C@H]3N)c(CO)nc1-c1cccc(Cl)c1Cl | 20500

same assay, conditions: 1000 nM; DMSO control AUC in same experiment: 21594

Row | SMILES | area under confluence curve
4 | COc1nn(C)cc1Nc1nccc(-c2c[nH]c3c(NC(=O)[C@@H](C)N4CCN(C)CC4)cccc23)n1 | 20800
5 | Cc1cc2cc(C(=O)c3cnn(-c4cnc(Oc5c(F)cccc5F)cc4C)c3N)[nH]c2cc1NS(C)(=O)=O | 18400

same assay, conditions: 1000 nM; DMSO control AUC in same experiment: 21678

Row | SMILES | area under confluence curve
6 | Cc1nc(N2CCC3(CC2)CO[C@@H](C)[C@H]3N)c(CO)nc1-c1cccc(Cl)c1Cl | 22100

same assay, conditions: 1000 nM; DMSO control AUC in same experiment: 22064

Row | SMILES | area under confluence curve
7 | CCc1cc2c(cc1N1CCC(N3CCOCC3)CC1)C(C)(C)c1[nH]c3cc(C#N)ccc3c1C2=O [Alectinib] | 16200

same assay, conditions: 1000 nM; DMSO control AUC in same experiment: 30578

Row | SMILES | area under confluence curve
8 | Cc1[nH]nc(C(F)(F)F)c1Cc1sc2c(c1C(=O)N1C[C@](C)(O)CO1)c(=O)n(C)c(=O)n2C(C)C | 30100

same assay, conditions: 1000 nM; DMSO control AUC in same experiment: 30580

Row | SMILES | area under confluence curve
9 | CS(=O)(=O)N1CCN(Cc2cc3nc(-c4cccc5[nH]ncc45)nc(N4CCOCC4)c3s2)CC1 | 24700

same assay, conditions: 1000 nM; DMSO control AUC in same experiment: 43316

Row | SMILES | area under confluence curve
10 | C[C@@H](c1ccc2nccn2c1)n1nnc2ncc(-c3cnn(C)c3)nc21 [Savolitinib] | 43600
